In PubChem BioAssay:
Several values for one entry are separate records, joined by “and”; a condition that tells them apart may be missing. Equal values may be shown once. A structure can be active in one record and inactive in another. Activity calls are given as the source filed them.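 How the source made its calls, unless noted: active means compounds that lower survival of HCT116 colon cancer cells in the luminescence readout, no numeric limit stated; inactive means the rest.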

What was measured:
[1] = stimulators of nuclear beta-catenin in C2C12, primary screen, imaging, WNT3A-conditioned medium, mouse C2C12, NPC library (AID 1117326; in the data active means nuclear beta-catenin stimulation mostly above about 4.2%, no sharp cut-off; inactive means mostly below about 10%; further: reference of the scale not given here); settings: stronger effect = higher value
[2] = stimulators of insulin release from INS-1E, primary screen, cell-based, 5 mM glucose, NPC library (AID 1117329;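 active means compound raises insulin release from rat beta cells at 5 mM glucose, no numeric limit stated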; further: reference of the scale not given here); settings: rat INS-1E insulin secretion, at 10 µM, stronger effect = higher value
[3] = growth inhibition of GSK3B-pretreated HCT116 cells – cell-based, CellTiter-Glo, 0.2 to 20 µM (AID 1117336;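 active means compounds lowering colon cancer cell viability after pretreatment blocking the GSK3B kinase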); settings: HCT116 viability after GSK3B inhibitor, at 20 µM, stronger effect = higher value
[4] = inhibition of endothelial tube formation, primary screen, imaging, VEGF stimulated, CD31 staining, tube area, NPC library (AID 1117340;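 active means compound that reduces growth-factor-driven endothelial tube area in a mixed cell culture, no cutoff stated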); settings: VEGF-stimulated ADSC/ECFC co-culture, at 10 µM, stronger effect = higher value
[5] = glucagon-like peptide 1 release enhancers, primary assay, NCI-H716 cell line, NPC library (AID 1117341;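 active means compound raises GLP1 secretion from the human gut endocrine cells, with no numeric limit stated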; further: reference of the scale not given here); settings: NCI-H716 cells, at 10 µM, stronger effect = higher value
[6] = HCT116 colon cancer cell growth inhibition, primary screen, CellTiter-Glo luminescence, NPC library (AID 1117342); settings: at 20 µM (top of the series)
[7] = CellTiter-Glo luminescent readout of SW480 viability loss, NPC library primary (AID 1117343;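 active means compounds that lower viability of the colon cancer cells in the luminescence readout, with no numeric limit stated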); settings: CellTiter-Glo luminescence; at 20 µM (top of the series)
[8] = decreased DLD-1 cellular survival, CellTiter-Glo luminescent readout, NPC compound collection, primary HTS (AID 1117346;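 active means compounds that lower survival of DLD-1 colon cancer cells in the luminescence readout, no cutoff given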); settings: DLD-1 viability, CellTiter-Glo luminescence; at 20 µM (top of the series)

Compound	nuclear beta-catenin stimulation ([1]; at 10 µM)	nuclear beta-catenin stimulation ([1]; stimulation, at 2 µM)	insulin secretion stimulation [2]	viability decrease [3]	tube area decrease [4]	GLP1 secretion stimulation [5]	inhibition of viability [6]	viability decrease (inhibition) [7]	viability decrease (inhibition) [8]
CC(=O)Nc1ccc(OC(=O)c2ccccc2OC(C)=O)cc1	0.6% (inactive)	14%	4.1% (inactive)	0.8% (inactive)	-15.2% (inactive)	-1.2% (inactive)	-5.8% (inactive)	-3% (inactive)	-10.1% (inactive)
C#C[C@]1(O)CC[C@@H]2[C@@H]3CCC4=CCCC[C@@H]4[C@H]3C(=C)C[C@@]21CC	1% (inactive)	-0.9%	-1.9% (inactive)	99.1% (active)	55.3% (active)	-7.2% (inactive)	99% (active)	102% (active)	101% (active)
CN(C)C(=O)CNC(=O)Cc1ccccc1	-0.3% (inactive)	2.4%	2.5% (inactive)	4.9% (inactive)	7.1% (inactive)	-1.3% (inactive)	7.5% (inactive)	-4.5% (inactive)	-0.5% (inactive)
CC(C)=CCC1C(=O)N(c2ccccc2)N(c2ccccc2)C1=O	-0.3% (inactive)	0.3%	-1.2% (inactive)	45.1% (inactive)	8.8% (inactive)	-1.5% (inactive)	-4.6% (inactive)	78.1% (active)	26.2% (inactive)
COc1ccc2c(c1)c(CC(=O)OC/C=C(\C)CC/C=C(\C)CCC=C(C)C)c(C)n2C(=O)c1ccc(Cl)cc1	2.2% (inactive)	3%	2.1% (inactive)	-16.7% (inactive)	5.1% (inactive)	-2.8% (inactive)	4.5% (inactive)	8.2% (inactive)	-1.2% (inactive)
C=CCN1C(=O)C(CC(C)C)NC1=S (stereo not given)	0% (inactive)	0.3%	-1.4% (inactive)	-1.7% (inactive)	-6.4% (inactive)	-4% (inactive)	-4.1% (inactive)	2.8% (active)	-17.7% (inactive)
C[C@@H]1CCN(C(=O)[C@H](CCCN=C(N)N)NS(=O)(=O)c2cccc3c2NC[C@H](C)C3)[C@@H](C(=O)O)C1	0.3% (inactive)	-0.5%	1.35% (inactive)	-9.7% (inactive)	-5.4% (inactive)	1.4% (inactive)	-3% (inactive)	-23.6% (inactive)	0.9% (inactive)
CCN(CC)C(=O)C1CN2CCc3cc(OC)c(OC)cc3C2CC1OC(C)=O (stereo not given)	-1.5% (inactive)	1.3%	3.5% (inactive)	-0.1% (inactive)	1.2% (inactive)	10.9% (inactive)	17.1% (inactive)	6.1% (inactive)	-4.5% (inactive)
CC/C=C(\C(=O)N[C@@H]1C(=O)N2C(C(=O)OCOC(=O)C(C)(C)C)=C(COC(N)=O)CS[C@H]12)c1csc(N)n1	-1% (inactive)	-0.1%	1.85% (inactive)	-5.5% (inactive)	-9.6% (inactive)	-0.1% (inactive)	-6.4% (inactive)	-3.4% (inactive)	-17.7% (inactive)
COC(=O)c1ccc(O)cc1	1.3% (inactive)	0.3%	-1.8% (inactive)	-8.75% (inactive)	4.5% (inactive)	0.6% (inactive)	-9.8% (inactive)	18.8% (inactive)	-6.75% (inactive)
NC(=O)CC[C@@H](N)C(=O)O	2.1% (inactive)	3.8%	-0.7% (inactive)	-14.2% (inactive)	15.2% (inactive)	-0.1% (inactive)	2.55% (inactive)	11.4% (inactive)	-7.9% (inactive)
CCN[C@@H]1C[C@H](N)[C@@H](OC2OC(CN)=CCC2N)[C@H](O)[C@H]1O[C@H]1OC[C@](C)(O)[C@H](NC)[C@H]1O (stereo not given in full)	1.3% (inactive)	0%	0.5% (inactive)	-7.4% (inactive)	0.9% (inactive)	-0.5% (inactive)	-2.2% (inactive)	-1.7% (inactive)	3.7% (inactive)
CC[C@@]1(O)C(=O)OCc2c1cc1n(c2=O)Cc2c-1nc1ccccc1c2/C=N/OC(C)(C)C	38.7% (active)	59.7%	2.9% (inactive)	-17.1% (active)	59.9% (active)	14.3% (inactive)	35% (active)	64.5% (active)	76.5% (active)
CCC(=O)O	-0.6% (inactive)	1.3%	3.2% (inactive)	-1.2% (inactive)	-25.7% (inactive)	-3% (inactive)	3.7% (inactive)	-0.5% (inactive)	3.7% (inactive)
Nc1ccc(C(=O)Nc2ccccc2N)cc1	10.2% (inactive)	1.9%	-0.6% (inactive)	39.9% (active)	8.5% (inactive)	1.1% (inactive)	72.5% (active)	64.9% (active)	29.3% (inactive)
O=S(=O)(O)c1ccc(O)cc1	0.1% (inactive)	2%	-2.6% (inactive)	-3.65% (inactive)	5.3% (inactive)	-0.7% (inactive)	-4% (inactive)	11.5% (inactive)	-5.95% (inactive)
COC(=O)/C=C\C(=O)OC	3.8% (inactive)	9%	2.95% (inactive)	8.3% (inactive)	10.6% (inactive)	-1.8% (inactive)	-5.7% (inactive)	5.9% (inactive)	-5.6% (inactive)
CCCOc1ccc2c(c1)CC[C@@H]1[C@@H]2CC[C@]2(C)C(OC)CC[C@@H]12 (stereo not given in full)	0.5% (inactive)	0%	-0.1% (inactive)	69.6% (active)	-3.1% (inactive)	-0.8% (inactive)	56% (active)	103% (active)	40.8% (inactive)
Cc1cc(O)c2ccccc2c1O	53.2% (active) and 30.1% (inactive)	1.1% and -0.7%	5% (inactive) and 0.4% (inactive)	101% (active) and 99.2% (active)	74.4% (active) and 26.8% (inactive)	-6.3% (inactive) and -0.9% (inactive)	102% (active) and 99.5% (active)	142% (active) and 102% (active)	104% (active) and 101% (active)
CCCCCCCCCCCCCCCCCCCCCC(=O)Nc1ccn([C@@H]2O[C@H](CO)[C@@H](O)[C@H]2O)c(=O)n1	4.1% (inactive)	-0.9%	3.05% (inactive)	48.1% (inactive)	51.7% (active)	-1.6% (inactive)	39.5% (inactive)	40.5% (inactive)	15% (inactive)
CCC(CN)=C(c1ccccc1)c1ccccc1	-0.1% (inactive)	0.1%	29.4% (active)	17.9% (inactive)	7% (inactive)	2.2% (inactive)	78.6% (active)	92% (active)	55.1% (active)
CC(C)[C@H](N)C(=O)O	-0.1% (inactive)	1.3%	0.4% (inactive)	-2.3% (inactive)	-14.8% (inactive)	-4.1% (inactive)	1.3% (inactive)	11.9% (active)	14.8% (inactive)
Nc1ccc(/C=C/c2ccc(N)cc2S(=O)(=O)O)c(S(=O)(=O)O)c1	0.5% (inactive)	0.9%	0.1% (inactive)	-4.75% (inactive)	-11.3% (inactive)	-0.8% (inactive)	-10.1% (inactive)	13% (active)	-4.05% (inactive)
O=C(CCN1CCN(CCO)CC1)N1c2ccccc2Sc2ccc(C(F)(F)F)cc21	2.5% (inactive)	1.4%	8.2% (inactive)	50.2% (active)	25.8% (inactive)	2.4% (inactive)	49.2% (inactive)	96.4% (active)	58.8% (active)
C[C@H](CCC(=O)O)[C@H]1CC[C@H]2[C@H]3[C@@H](CC[C@]12C)[C@@]1(C)CC[C@@H](O)C[C@H]1C[C@@H]3O	-1.6% (inactive)	0.2%	1% (inactive)	-8.5% (inactive)	-26.9% (inactive)	-1.3% (inactive)	7.3% (inactive)	6.1% (inactive)	-6.8% (inactive)
CCCCN1CCCC[C@H]1C(=O)Nc1c(C)cccc1C	0.3% (inactive)	0.4%	25.7% (active)	26.6% (inactive)	-20.3% (inactive)	2.9% (inactive)	23.7% (inactive)	21.1% (inactive)	23.1% (inactive)
CCCOC(=O)c1ccc(N)cc1	-0.1% (inactive)	0.3%	-1.5% (inactive)	-4.45% (inactive)	4.9% (inactive)	-0.1% (inactive)	1.8% (inactive)	110% (active)	21.4% (inactive)
CNc1c2c(nn1C)CCCC2	0.2% (inactive)	0.4%	0% (inactive)	-3.4% (inactive)	16.1% (inactive)	0% (inactive)	-4.2% (inactive)	-2.2% (inactive)	0.1% (inactive)
CCN(CC)S(=O)(=O)c1ccc(C(=O)O)cc1	1.6% (inactive)	0.7%	-2.1% (inactive)	-8.6% (inactive)	8.6% (inactive)	-3.2% (inactive)	-14.7% (inactive)	40% (inactive)	7.45% (inactive)
CO/N=C(/C(=O)N[C@@H]1C(=O)N2C(C(=O)OCOC(=O)C(C)(C)C)=C(C)CS[C@H]12)c1csc(N)n1	1% (inactive)	-2%	5.9% (inactive)	7.7% (inactive)	-11.2% (inactive)	-21% (inactive)	0.6% (inactive)	15% (inactive)	-8.3% (inactive)
